In all, about 5,500 compounds went through this assay and about 2,000 (36%) were called active. Not shown: some 18% with an inconclusive outcome. Rule as the data show it: active = normalized growth mostly below about 0.91 (no sharp cut-off); inconclusive = no clear call, values can overlap the other calls; inactive = mostly above about 0.92. This is one part of the list.
Assay: chemical genetic growth profiling, strain panel (AID 1159580);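 also: tested at 20 µM; growth read once vehicle control cultures reached saturation at 30 °C; 1 = growth at the plate median or of vehicle wells; lower values mean less growth of the strain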
Settings: growth OD

Measured: normalized growth

C=C[C@@](C)(O)CCC1C(=C)CCC2[C@@](C)(CO)CCC[C@]12C (some centres undefined)
inactive: S. cerevisiae deletion strains, locus YJR066W, strain TOR1, hits give low values 0.868 | S. cerevisiae deletion strains, locus YJR075W, strain HOC1, hits give low values 1.05 | S. cerevisiae deletion strains, locus YKL068W, hits give low values 1.02 | S. cerevisiae deletion strains, locus YKL085W, strain MDH1 (second series), hits give low values 0.994 | S. cerevisiae deletion strains, locus YKL085W, strain MDH1, hits give low values 0.994 | S. cerevisiae deletion strains, locus YKL160W, strain elf1, hits give low values 0.966 | S. cerevisiae deletion strains, locus YKL190W, strain CNB1, hits give low values 1.06 | S. cerevisiae deletion strains, locus YKR001C, strain vps1, hits give low values 1 | S. cerevisiae deletion strains, locus YKR026C, strain gcn3, hits give low values 1.08 | S. cerevisiae deletion strains, locus YKR091W, strain srl3, hits give low values 1.07 | S. cerevisiae deletion strains, locus YLL001W, strain dnm1, hits give low values 0.935 | S. cerevisiae deletion strains, locus YLL026W, hits give low values 1.03 | S. cerevisiae deletion strains, locus YLR027C, strain aat2, hits give low values 0.997 | S. cerevisiae deletion strains, locus YLR039C, strain RIC1, hits give low values 0.868 | S. cerevisiae deletion strains, locus YLR058C, strain SHM2, hits give low values 1 | S. cerevisiae deletion strains, locus YLR102C, strain apc9, hits give low values 1.05 | S. cerevisiae deletion strains, locus YLR113W, strain HOG1, hits give low values 0.891 | S. cerevisiae deletion strains, locus YLR221C, strain rsa3, hits give low values 0.982 | S. cerevisiae deletion strains, locus YLR258W, strain gsy2, hits give low values 1 | S. cerevisiae deletion strains, locus YLR268W, strain sec22, hits give low values 0.959 | S. cerevisiae deletion strains, locus YLR320W, strain mms22, hits give low values 0.98 | S. cerevisiae deletion strains, locus YLR330W, strain CHS5, hits give low values 1.05 | S. cerevisiae deletion strains, locus YLR342W, strain FKS1 (second series), hits give low values 0.883 | S. cerevisiae deletion strains, locus YLR342W, strain FKS1, hits give low values 0.999 | S. cerevisiae deletion strains, locus YLR370C, strain arc18, hits give low values 1.04 | S. cerevisiae deletion strains, locus YLR418C, strain cdc73, hits give low values 1.07 | S. cerevisiae deletion strains, locus YML016C, strain PPZ1, hits give low values 1.04 | S. cerevisiae deletion strains, locus YML032C, strain rad52, hits give low values 0.912 | S. cerevisiae deletion strains, locus YML120C, strain ndi1, hits give low values 0.974 | S. cerevisiae deletion strains, locus YML124C, strain tub3, hits give low values 1.04 | S. cerevisiae deletion strains, locus YMR058W, strain fet3, hits give low values 0.992 | S. cerevisiae deletion strains, locus YMR078C, strain ctf18, hits give low values 1.05 | S. cerevisiae deletion strains, locus YMR129W, hits give low values 1.06 | S. cerevisiae deletion strains, locus YMR205C, strain PFK2, hits give low values 0.969 | S. cerevisiae deletion strains, locus YMR223W, strain ubp8, hits give low values 0.995 | S. cerevisiae deletion strains, locus YMR231W, strain pep5, hits give low values 1.05 | S. cerevisiae deletion strains, locus YMR263W, strain SAP30, hits give low values 1.07 | S. cerevisiae deletion strains, locus YMR307W, strain GAS1, hits give low values 0.91 | S. cerevisiae deletion strains, locus YNL067W, strain RPL9B, hits give low values 0.979 | S. cerevisiae deletion strains, locus YNL071W, strain lat1, hits give low values 1 | S. cerevisiae deletion strains, locus YNL153C, strain GIM3, hits give low values 0.971 | S. cerevisiae deletion strains, locus YNL183C, strain NPR1, hits give low values 0.842 | S. cerevisiae deletion strains, locus YNL209W, strain ssb2, hits give low values 0.984 | S. cerevisiae deletion strains, locus YNL233W, strain BNI4, hits give low values 1.07 | S. cerevisiae deletion strains, locus YNL248C, strain rpa49, hits give low values 0.983 | S. cerevisiae deletion strains, locus YNL250W, strain rad50, hits give low values 0.995 | S. cerevisiae deletion strains, locus YNL271C, strain bni1, hits give low values 1 | S. cerevisiae deletion strains, locus YNL307C, strain MCK1, hits give low values 1.03 | S. cerevisiae deletion strains, locus YNL322C, strain KRE1 (second series), hits give low values 0.933 | S. cerevisiae deletion strains, locus YNR049C, strain mso1, hits give low values 1.06 | S. cerevisiae deletion strains, locus YNR052C, strain pop2, hits give low values 0.929 | S. cerevisiae deletion strains, locus YOL006C, strain TOP1, hits give low values 0.948 | S. cerevisiae deletion strains, locus YOL012C, strain htz1 1.69 | S. cerevisiae deletion strains, locus YOL147C, strain pex11, hits give low values 1.04 | S. cerevisiae deletion strains, locus YOR001W, strain rrp6, hits give low values 0.986 | S. cerevisiae deletion strains, locus YOR061W, strain CKA2, hits give low values 0.955 | S. cerevisiae deletion strains, locus YOR069W, strain VPS5, hits give low values 1.02 | S. cerevisiae deletion strains, locus YOR070C, strain gyp1, hits give low values 0.982 | S. cerevisiae deletion strains, locus YOR080W, strain dia2, hits give low values 1.01 | S. cerevisiae deletion strains, locus YOR083W, strain WHI5, hits give low values 0.939 | S. cerevisiae deletion strains, locus YOR106W, strain vam3, hits give low values 0.933 | S. cerevisiae deletion strains, locus YOR136W, strain idh2, hits give low values 1.01 | S. cerevisiae deletion strains, locus YOR144C, strain elg1, hits give low values 0.989 | S. cerevisiae deletion strains, locus YOR265W, strain rbl2, hits give low values 1.03 | S. cerevisiae deletion strains, locus YOR270C, strain vph1, hits give low values 0.839 | S. cerevisiae deletion strains, locus YOR290C, strain snf2, hits give low values 0.916 | S. cerevisiae deletion strains, locus YOR316C, strain cot1, hits give low values 1.06 | S. cerevisiae deletion strains, locus YPL051W, strain arl3, hits give low values 0.935 | S. cerevisiae deletion strains, locus YPL078C, strain atp4, hits give low values 0.939 | S. cerevisiae deletion strains, locus YPL240C, strain hsp82, hits give low values 1.06 | S. cerevisiae deletion strains, locus YPL256C, strain CLN2, hits give low values 0.915 | S. cerevisiae deletion strains, locus YPR141C, strain kar3, hits give low values 1.07 | S. cerevisiae deletion strains, locus YPR163C, strain tif3, hits give low values 0.977 | S. cerevisiae deletion strains, locus YPR167C, strain met16, hits give low values 1.01 | S. cerevisiae deletion strains, strain wtn01, hits give low values 0.945 | S. cerevisiae strains, strain wild type, hits give low values 1
active: S. cerevisiae deletion strains, locus YKL009W, strain mrt4, hits give low values 0.776 | S. cerevisiae deletion strains, locus YLL041C, strain sdh2, hits give low values 1.08 [resistant] | S. cerevisiae deletion strains, locus YLR262C, strain YPT6 (second series), hits give low values 0.733 | S. cerevisiae deletion strains, locus YLR357W, strain rsc2, hits give low values 1.16 [resistant] | S. cerevisiae deletion strains, locus YLR371W, strain rom2, hits give low values 1.12 [resistant] | S. cerevisiae deletion strains, locus YLR384C, strain iki3, hits give low values 1.09 [resistant] | S. cerevisiae deletion strains, locus YMR125W, strain sto1, hits give low values 1.13 [resistant] | S. cerevisiae deletion strains, locus YNL298W, strain CLA4, hits give low values 0.88 | S. cerevisiae deletion strains, locus YOR184W, strain ser1, hits give low values 0.679 | S. cerevisiae deletion strains, locus YOR231W, strain MKK1, hits give low values 0.85 | S. cerevisiae deletion strains, locus YPL106C, strain sse1, hits give low values 1.22 [resistant] | S. cerevisiae deletion strains, locus YPL241C, strain CIN2, hits give low values 1.07 [resistant] | S. cerevisiae deletion strains, locus YPR119W, strain clb2, hits give low values 1.07 [resistant]

Source: PubChem BioAssay AID1159580 (chemical genetic matrix, 2015)
